Compound activity as filed in PubChem BioAssay.
GC-A act: GC-A (human) enzyme activation | P16066 | HEK293 GC-A cells, cGMP TR-FRET, EC30 ANP; 0% at EC30 ANP, 100% saturating ANP | activation, % at 10 µM | 370,000 tested, 0.14% active; in the data active = activation above about 40%
Target sequence (P16066 whole entry, looked up): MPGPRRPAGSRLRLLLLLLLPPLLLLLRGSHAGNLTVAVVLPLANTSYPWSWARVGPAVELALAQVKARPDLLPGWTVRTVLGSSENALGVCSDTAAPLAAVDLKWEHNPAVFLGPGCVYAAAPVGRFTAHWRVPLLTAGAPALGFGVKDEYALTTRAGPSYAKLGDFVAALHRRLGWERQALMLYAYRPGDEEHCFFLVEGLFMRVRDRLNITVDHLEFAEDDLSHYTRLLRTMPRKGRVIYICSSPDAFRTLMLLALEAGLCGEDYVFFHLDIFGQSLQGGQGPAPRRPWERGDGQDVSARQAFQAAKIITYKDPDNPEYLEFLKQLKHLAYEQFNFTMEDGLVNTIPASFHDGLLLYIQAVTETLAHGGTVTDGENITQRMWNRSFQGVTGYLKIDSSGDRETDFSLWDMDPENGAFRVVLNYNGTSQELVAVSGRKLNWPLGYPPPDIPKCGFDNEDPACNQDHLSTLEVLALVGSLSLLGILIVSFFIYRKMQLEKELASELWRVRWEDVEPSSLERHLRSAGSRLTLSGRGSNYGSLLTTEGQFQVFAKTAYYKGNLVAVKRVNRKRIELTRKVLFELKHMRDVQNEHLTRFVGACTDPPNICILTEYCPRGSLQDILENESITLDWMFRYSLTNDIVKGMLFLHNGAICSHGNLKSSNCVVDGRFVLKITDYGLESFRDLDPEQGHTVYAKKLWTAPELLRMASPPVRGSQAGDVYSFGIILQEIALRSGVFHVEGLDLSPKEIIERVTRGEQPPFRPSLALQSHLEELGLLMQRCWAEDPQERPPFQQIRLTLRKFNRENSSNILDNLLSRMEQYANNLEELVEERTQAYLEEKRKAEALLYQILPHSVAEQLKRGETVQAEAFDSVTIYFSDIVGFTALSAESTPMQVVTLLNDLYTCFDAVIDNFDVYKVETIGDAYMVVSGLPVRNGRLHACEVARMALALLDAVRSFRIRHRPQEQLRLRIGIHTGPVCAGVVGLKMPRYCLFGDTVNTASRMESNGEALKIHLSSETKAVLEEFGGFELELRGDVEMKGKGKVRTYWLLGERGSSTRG
NPR2 activator: GC-B (human) receptor activation; 370,000 tested, 0.11% active; AID 1920062; activation, % at 10 µM; P20594; HEK293-GC-B cells, CNP EC30, cGMP TR-FRET; 0% at EC30 CNP, 100% saturating CNP;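 active = activation at 10 µM reaching about 35% in either raw or pattern-adjusted values, limit read from the data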
MsrA inhibitor: inhibitors of bovine MsrA; purified bovine MsrA, absorbance read-out; inhibition, % at 15.5 µM; 360,000 tested, 0.75% active; AID 651718; in the data active = inhibition above about 4.5%;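 also: 0% = vehicle wells with enzyme and 100% = reference inhibitor wells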
bovine MsrA act: bovine methionine sulfoxide reductase A activation | activation, % at 10.6 µM | AID 602163 | purified bovine MsrA, absorbance read-out | 360,000 tested, 0.3% active; in the data active = activation above about 7.5%;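 also: 0% = vehicle and 100% = reference activator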
* = called active by the depositor; . = no result shown. An excerpt weighted towards active compounds, which were near 1.2% of everything screened.

SMILES	GC-A act	NPR2 activator	MsrA inhibitor	bovine MsrA act
N#Cc1nc(-c2ccccc2F)oc1N1CCCC1	-1	-7	2	-2
COc1ccc(N2C(=O)CN=C2Nc2nc(C)cc(C)n2)cc1	0	1	4.5*	-1
CCC(C(=O)Nc1ccccc1N1CCCC1)c1ccccc1Cl (configuration not stated)	-12	-7	.	.
O=[N+]([O-])c1c(Nc2cccc(O)c2)cc(Cl)c2nonc12	14	37*	4	-9
COC(=O)c1ccc(OCCOc2ccccc2)cc1	-2	-3	0	-3
CCC(Oc1ccc(C)c(C)c1)C(=O)N1CCCN(C)CC1 (configuration not stated)	1	2	0	-1
Cc1ccccc1NC(=O)O[C@H]1CC[C@@]23CCCN2C(=O)CCC[C@H]3[C@H]1C	1	-1	.	.
Cc1ccccc1-n1nc2c(c1NC(=O)c1cc3ccccc3oc1=O)CS(=O)C2 (configuration not stated)	.	.	.	-2
CC(=O)Nc1sc2c(c1-c1nc(-c3ccccc3)cs1)CCN(C(C)C)C2	17	0	.	.
CCOc1cc(/C=C2/N=C(c3ccc4c(c3)OCO4)OC2=O)ccc1OC(C)=O	1	-1	1	-3
CN(C)CCC(=O)c1ccc(F)cc1	72*	0	0	-3
COc1cc(Nc2cc(C)n(-c3ccc(Cl)c(OC)c3)c(=O)c2)ccc1Cl	11	0	1	.
CCSc1n[nH]c(=S)s1	3	-2	-1	8.5*
O=C(/C=C/c1ccc(Cl)cc1Cl)OCC(=O)N1CCCC1	41*	-3	1	-1
CC(=O)Nc1nonc1NC(C)=O	0	7	-1	-1
C(=N\Nc1nncc2ccccc12)/c1cccnc1	0	0	.	.
C[C@@H](NC(=O)/C(C#N)=C/c1ccc(O)c(O)c1)c1ccccc1	-1	-1	2	-3
O=C(CCN1CCN(c2ccc([N+](=O)[O-])cc2)CC1)c1ccc(Cl)cc1	63*	-9	1	-2
Cc1cccc(C)c1NC(=O)CSc1nc(-c2ccco2)cc(C(F)(F)F)n1	57*	0	3	-1
CCOC(=O)N1CCN(CCC(=O)c2ccc(Br)cc2)CC1	53*	-11	0	-2
CC(C)NC(=S)NNc1ncnc2sc3c(c12)CC(C)(C)OC3	33	38*	-1	-1
Cc1nc(-c2ccc([N+](=O)[O-])cc2)sc1C(=O)O	4	-3	4.6*	-16
CC(COc1ccc(OC(F)(F)F)cc1)CN1CCC(C(O)(c2ccccc2)c2ccccc2)CC1 (configuration not stated)	-8	1	.	.
CC(=O)Nc1ccc2nc(-c3ccco3)[nH]c2c1	3	-8	1	-1
COc1cc(C(C)=O)ccc1Oc1ncnc2c1cnn2-c1cccc(Cl)c1	3	-5	0	-4
SMILES	GC-A act	NPR2 activator	MsrA inhibitor	bovine MsrA act
CCc1ccc2[nH]c3nc(C)cc(C)c3c(=O)c2c1	41*	37*	2	-5
O=C(O)C1CCN(C(=O)c2ccccc2N2C(=O)[C@@H]3Cc4c([nH]c5ccccc45)C(c4cccc(Cl)c4)N3C2=O)CC1 (some centres not stated)	53*	58*	2	-1
CC(=O)OCCCN1CCC2(CCCCC2)C1=O	2	-4	.	.
O=C(O)CCC(=O)Nc1ccc(-c2nc3ccc(C(=O)c4ccccc4)cc3[nH]2)cc1	-1	-8	4.6*	-4
Cc1cccc(Cn2cc(COC(=O)NCCc3ccccc3)nn2)c1	3	18	.	.
O=C(N/N=C/c1ccc(N2CCOCC2)cc1)c1cccs1	1	3	4.6*	-7
Cc1ccc(C(=O)CCS(=O)(=O)c2ccc(Br)cc2)cc1	46*	-5	-1	-5
COc1ccc(Nc2nc3ccccc3nc2NS(=O)(=O)c2cccs2)cc1	6	2	0	2
CC(NC(=O)/C(C#N)=C/c1ccc(Cl)c([N+](=O)[O-])c1)c1ccccc1 (configuration not stated)	55*	0	1	.
N#Cc1c(SCC(=O)O)nc(N2CCCCC2)c2c1CCCC2	2	5	3	-3
Cc1cccc(CN[C@@H]2CC[C@@]34CCCN3C(=O)CCC[C@H]4C2)c1	-2	-5	.	.
Cc1cc(/C=C(/C#N)c2cccc(Cl)c2)c(C)n1C	3	-3	4.6*	-4
Clc1ccc(-c2nnc3n2N=C(c2ccc(-c4ccccc4)cc2)CS3)c(Cl)c1	-6	-9	.	.
CCCc1nn(C)c2c(=O)[nH]c(-c3cc(S(=O)(=O)Nc4ccc(NC(C)=O)cc4)ccc3OCC)nc12	41*	55*	0	-2
CCOC(=O)N1CCN(CCC(=O)Nc2ccc(C)cc2)CC1	4	3	0	-2
Cc1cc(C)nc(N/N=C/c2cc(C)n(CC(F)(F)F)c2C)n1	-4	-8	4.6*	-3
C=CCn1c(N)c(C(=O)NCCC2=CCCCC2)sc1=S	31	38*	3	-9
COc1ccccc1-n1c(SCC(=O)Nc2cc(C)on2)nc2c([nH]c3ccccc32)c1=O	71*	0	1	-1
COc1ccc(S(=O)(=O)Nc2cccc(N(C)S(C)(=O)=O)c2)cc1Br	34	37*	1	-5
Oc1ccc(-c2nc3cnccn3c2Nc2ccc3c(c2)OCCO3)cc1	41*	29	2	-2
Cc1nc2ccc(Br)cc2c(-c2ccccc2)c1C(=O)O	44*	17	2	-2
O=C(O)CCc1ccc(-c2ccc(Cl)cc2)o1	45*	-2	0	-12
CCn1c2ccccc2c2cc(NC(=O)COC(=O)c3cc(F)ccc3C)ccc21	-2	5	.	.
Cc1cc2nc3ccc(=[N+](C)C)cc-3sc2cc1N	.	.	.	19*
Cc1cc(N)ncc1[N+](=O)[O-]	7	8	4.6*	-7
SMILES	GC-A act	NPR2 activator	MsrA inhibitor	bovine MsrA act
O=C1c2ccccc2C(=O)c2c1cccc2-n1nnc2ccccc21	5	3	0	4
CCOc1ccc(C2C(C(=O)c3ccc(C)o3)=C(O)C(=O)N2c2nc(C)c(C(=O)OC)s2)cc1 (configuration not stated)	44*	-9	1	-8
C[C@]12c3[nH]c4cc(-c5ccco5)ccc4c3CCN1C(=O)[C@@H](CC(=O)NCCc1ccccn1)C[C@@H]2C(=O)N1CCCCC1	-11	-1	2	-12
COc1ccc(C2c3[nH]c4ccccc4c3CCN2C(=O)c2cc3ncccn3n2)c(F)c1 (configuration not stated)	38	37*	0	-2
S=c1[nH]c2ccccc2n2c(=S)[nH]nc12	-77	-116	4	6
CC(C)(C)C(=O)Cn1ncc(Br)c(Br)c1=O	62*	1	1	4
Nc1ccc(-c2nc3cc(N)ccc3o2)cc1	18	-13	4	-8
